Reference: PubChem BioAssay
The source made the active and inactive calls.

Experiments:
Albumin (Bos taurus) = Albumin (Bos taurus) (UniProt P02769); test: bovine serum albumin binders on microarray, profiling panel, artefact control for SMM control protein annotation, biochemical, small-molecule microarray, Alexa647 label, 635/667 nm fluorescence (AID 1118); settings: BSA-A647 binding, fluorescence 635 nm, higher = more signal;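 note: score merges 667 nm emission intensity and signal-to-noise per printed compound spot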
[1] = small-molecule microarray binders of probe aXIP, primary screen, biochemical, NeuroSMM set, 635/667 nm fluorescence (AID 1119); settings: higher = more signal, called active from +8 up or from −8 down;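 note: probe is the protein aXip251-270 applied at 1 µg/mL to compound-printed slides; binding of probe to printed compounds measured as 667 nm fluorescence plus signal to noise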
[2] = small-molecule binders of probe aNOTCH3, primary screen, biochemical, small-molecule microarray, 635/667 nm fluorescence (AID 1120); settings: higher = more signal;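 note: probe is a biotin-tagged antibody raised against NOTCH3 rather than NOTCH3 protein; score merges spot fluorescence near 667 nm with spot signal to noise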
[3] = small-molecule binders of probe aNOTCH2, primary screen, biochemical, small-molecule microarray, 635/667 nm fluorescence (AID 1121); settings: higher = more signal;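 note: score merges feature fluorescence read at 667 nm with its signal to noise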
[4] = target: Carbonic anhydrase 2 (Homo sapiens) (UniProt P00918); test: CAII small-molecule binders, profiling panel, biochemical, small-molecule microarray, Alexa647-labelled CAII (AID 1122); settings: CAII-A647 binding fluorescence, higher = more signal
[5] = COS7 lysate on small-molecule microarray, probe aHis, 635 nm (AID 1123); settings: COS7 cell lysate, fluorescence, higher = more signal;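 note: z-score combines 667nm fluorescence intensity with signal-to-noise per printed compound spot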
[6] = compound binding in COS7 lysate, probe aLAP1, primary screen, cell lysate, small-molecule microarray (AID 1124); settings: probe aLAP1, fluorescence, higher = more signal;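 note: lysate comes from COS7 cells expressing LAP1 and is applied at 0.3 µg/mL; score merges spot fluorescence near 667 nm with signal-to-noise over triplicate slides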
Sam68 (KHDRBS1) = test: Sam68 small-molecule binders, primary screen, biochemical, small-molecule microarray, 635 nm fluorescence (AID 1125); settings: small-molecule microarray binding, higher = more signal;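 note: score merges 667 nm channel intensity with signal to noise over triplicate slides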
[7] = system: Chordin-like protein 2 (CHRDL2); test: CHRDL2 small-molecule binders, primary screen, biochemical, small-molecule microarray, 635 nm fluorescence (AID 1126); settings: small-molecule microarray binding, fluorescence 635 nm; higher = more signal;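 note: printed compound slides probed with Chrdl2 protein at 4 µg/mL for 1 h at 4 C; score merges 667 nm emission intensity with signal to noise over three replicate slides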
[8] = target: Concanavalin-A (Canavalia ensiformis) (UniProt P02866); test: ConA small-molecule binders, primary screen, artefact control for SMM control protein annotation, biochemical, small-molecule microarray, Alexa647 label, 635 nm (AID 1127); settings: ConA-A647 binding fluorescence, higher = more signal;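 note: z combines 667 nm emission intensity with signal-to-noise across three replicate slides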
[9] = anti-His antibody binders, primary screen, artefact control for SMM control protein annotation, biochemical, small-molecule microarray, 635 nm fluorescence (AID 1128); settings: anti-His Alexa647 antibody binding, higher = more signal;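 note: score merges feature fluorescence with signal-to-noise for each printed compound spot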
[10] = system: Human papillomavirus type 1a E7 protein (residues 1-88); test: HPV1a E7 small-molecule binders, primary screen, biochemical, small-molecule microarray, residues 1-88, 635 nm (AID 1129); settings: small-molecule microarray binding, fluorescence 635 nm; higher = more signal
[11] = target: Focal adhesion kinase 1 (Homo sapiens) (UniProt Q05397); test: small-molecule microarray binders of FAK, primary screen, biochemical, 635/667 nm fluorescence, BSA, DTT (AID 1130); settings: PTK2 binding, 635 nm fluorescence, higher = more signal;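 note: composite of spot emission at 667 nm and signal to noise over triplicate slides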
[12] = system: Fibrinogen (Alexa647-labelled); test: fibrinogen binders on compound microarrays, profiling panel, artefact control for SMM control-protein annotation, biochemical, small-molecule microarray, 635/667 nm fluorescence (AID 1131); settings: fibrinogen-A647 binding fluorescence, higher = more signal;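 note: z-score merges 667 nm fluorescence with per-spot signal-to-noise over triplicate slides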
[13] = target: Follistatin (Homo sapiens) (UniProt P19883); test: follistatin binders on small-molecule microarrays, primary screen, biochemical, small-molecule microarray, 635/667 nm fluorescence (AID 1132); settings: FST binding, 635 nm fluorescence, higher = more signal
[14] = target: Fibroblast growth factor 2 (Homo sapiens) (UniProt P09038); test: FGF2 binders on small-molecule microarrays, primary screen, biochemical, small-molecule microarray, 635/667 nm fluorescence (AID 1133); settings: small-molecule microarray binding, FGF2, fluorescence 635/667; higher = more signal
[15] = mitochondrial membrane potential change in A549 cells, profiling panel, cell-based, JC-1 fluorescence, basal, 24 h, 100 nL (AID 1138); settings: higher = more signal;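 note: A549 lung adenocarcinoma cells under basal conditions with no added stimulus; test concentration not given here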
Lefty1 = Lefty1 binders on small-molecule microarrays, primary screen, biochemical, small-molecule microarray, 635/667 nm fluorescence (AID 1139); settings: small-molecule microarray binding, fluorescence 635/667; higher = more signal
[16] = system: wheat germ agglutinin (Triticum aestivum), Alexa647-labelled; test: wheat germ agglutinin binders on compound microarrays, profiling panel, artefact control for SMM control-protein annotation, biochemical, small-molecule microarray, 635/667 nm fluorescence (AID 1140); settings: WGA-A647 binding, 635 nm fluorescence, higher = more signal;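 note: score merges 667 nm feature emission with signal to noise over triplicate slides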
[17] = target: Luciferin 4-monooxygenase (Photinus pyralis) (UniProt P08659); test: firefly luciferase enzyme inhibitors, primary screen, biochemical, luminescence, purified enzyme, 2006 set (AID 1141); settings: SteadyGlo luminescence, 30 min, higher = more signal, called active from +8 up or from −8 down;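 note: cell-free assay with purified firefly luciferase at 100 ng per well in PBS; test concentration not given here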
Chain of Luciferin 4-monooxygenase (Photinus pyralis) (P08659 whole entry, looked up): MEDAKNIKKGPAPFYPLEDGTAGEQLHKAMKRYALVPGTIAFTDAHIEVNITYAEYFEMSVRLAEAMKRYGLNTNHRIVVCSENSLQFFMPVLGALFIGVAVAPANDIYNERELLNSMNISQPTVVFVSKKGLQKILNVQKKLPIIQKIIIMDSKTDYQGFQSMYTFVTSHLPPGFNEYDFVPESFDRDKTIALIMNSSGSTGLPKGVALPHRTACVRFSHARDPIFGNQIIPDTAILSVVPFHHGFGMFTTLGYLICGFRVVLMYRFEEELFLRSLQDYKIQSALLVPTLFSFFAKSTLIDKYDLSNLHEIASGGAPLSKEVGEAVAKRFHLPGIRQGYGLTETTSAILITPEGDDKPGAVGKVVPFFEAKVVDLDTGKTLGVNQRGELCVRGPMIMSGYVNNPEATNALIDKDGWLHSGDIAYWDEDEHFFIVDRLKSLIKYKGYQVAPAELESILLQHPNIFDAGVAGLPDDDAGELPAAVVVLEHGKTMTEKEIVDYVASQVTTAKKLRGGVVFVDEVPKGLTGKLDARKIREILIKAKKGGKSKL

Chain of Focal adhesion kinase 1 (Homo sapiens) (Q05397 whole entry, looked up): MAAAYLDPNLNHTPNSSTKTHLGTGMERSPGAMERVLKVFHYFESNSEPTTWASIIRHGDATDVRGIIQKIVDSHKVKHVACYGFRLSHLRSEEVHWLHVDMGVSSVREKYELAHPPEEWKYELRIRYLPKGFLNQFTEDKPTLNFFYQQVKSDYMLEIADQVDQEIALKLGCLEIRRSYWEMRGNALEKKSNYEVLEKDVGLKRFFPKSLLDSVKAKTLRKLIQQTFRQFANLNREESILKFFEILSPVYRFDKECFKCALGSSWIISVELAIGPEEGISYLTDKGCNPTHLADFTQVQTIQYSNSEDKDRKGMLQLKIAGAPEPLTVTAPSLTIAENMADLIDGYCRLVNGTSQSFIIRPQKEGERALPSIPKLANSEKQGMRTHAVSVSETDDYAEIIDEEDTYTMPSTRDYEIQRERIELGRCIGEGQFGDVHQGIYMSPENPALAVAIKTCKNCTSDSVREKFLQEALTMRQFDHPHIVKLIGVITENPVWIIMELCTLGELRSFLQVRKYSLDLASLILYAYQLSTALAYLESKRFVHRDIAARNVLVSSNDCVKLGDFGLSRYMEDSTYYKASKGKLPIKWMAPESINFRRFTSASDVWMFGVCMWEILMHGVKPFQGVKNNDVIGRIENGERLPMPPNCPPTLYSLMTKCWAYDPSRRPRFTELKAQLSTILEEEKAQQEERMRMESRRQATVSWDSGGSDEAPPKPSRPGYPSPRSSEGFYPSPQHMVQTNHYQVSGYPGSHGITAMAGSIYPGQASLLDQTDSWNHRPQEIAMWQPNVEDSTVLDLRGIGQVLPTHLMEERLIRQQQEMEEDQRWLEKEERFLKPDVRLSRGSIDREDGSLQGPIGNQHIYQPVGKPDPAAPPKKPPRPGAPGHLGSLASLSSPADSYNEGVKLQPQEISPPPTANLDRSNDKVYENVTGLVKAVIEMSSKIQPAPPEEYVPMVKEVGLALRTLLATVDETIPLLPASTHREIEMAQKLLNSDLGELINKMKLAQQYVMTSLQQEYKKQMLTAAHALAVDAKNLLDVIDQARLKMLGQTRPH
Chain of Concanavalin-A (Canavalia ensiformis) (P02866 whole entry, looked up): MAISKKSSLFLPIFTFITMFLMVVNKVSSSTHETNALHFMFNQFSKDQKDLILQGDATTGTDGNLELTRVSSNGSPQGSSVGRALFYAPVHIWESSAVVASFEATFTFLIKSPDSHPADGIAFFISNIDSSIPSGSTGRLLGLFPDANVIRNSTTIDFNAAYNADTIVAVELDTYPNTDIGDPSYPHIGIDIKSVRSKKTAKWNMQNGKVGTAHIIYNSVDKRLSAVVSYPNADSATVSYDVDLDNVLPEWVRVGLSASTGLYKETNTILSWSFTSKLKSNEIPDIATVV
Chain of Albumin (Bos taurus) (P02769 whole entry, looked up): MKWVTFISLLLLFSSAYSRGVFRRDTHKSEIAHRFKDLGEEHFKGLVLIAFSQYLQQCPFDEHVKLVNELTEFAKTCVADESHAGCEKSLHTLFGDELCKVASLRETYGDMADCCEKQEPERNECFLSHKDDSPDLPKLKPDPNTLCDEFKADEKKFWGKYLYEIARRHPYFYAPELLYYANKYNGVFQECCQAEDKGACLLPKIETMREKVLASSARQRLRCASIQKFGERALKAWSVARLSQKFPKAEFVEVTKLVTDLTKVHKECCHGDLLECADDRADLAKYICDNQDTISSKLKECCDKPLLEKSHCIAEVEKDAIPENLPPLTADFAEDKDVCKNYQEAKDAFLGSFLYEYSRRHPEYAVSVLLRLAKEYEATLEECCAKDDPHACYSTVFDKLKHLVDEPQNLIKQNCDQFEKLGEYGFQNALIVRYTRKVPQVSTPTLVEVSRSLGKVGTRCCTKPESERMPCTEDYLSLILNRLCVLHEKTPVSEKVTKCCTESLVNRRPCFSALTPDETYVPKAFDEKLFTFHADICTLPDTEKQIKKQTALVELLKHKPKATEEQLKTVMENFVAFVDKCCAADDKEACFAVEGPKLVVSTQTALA
Chain of Fibroblast growth factor 2 (Homo sapiens) (P09038 whole entry, looked up): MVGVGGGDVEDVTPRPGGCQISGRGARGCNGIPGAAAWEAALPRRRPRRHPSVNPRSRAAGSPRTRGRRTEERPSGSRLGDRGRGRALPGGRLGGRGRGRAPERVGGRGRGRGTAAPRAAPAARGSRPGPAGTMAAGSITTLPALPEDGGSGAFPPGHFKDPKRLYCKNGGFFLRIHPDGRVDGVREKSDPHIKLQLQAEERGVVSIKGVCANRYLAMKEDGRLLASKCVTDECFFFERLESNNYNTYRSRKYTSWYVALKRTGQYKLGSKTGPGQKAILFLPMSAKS
Chain of Follistatin (Homo sapiens) (P19883 whole entry, looked up): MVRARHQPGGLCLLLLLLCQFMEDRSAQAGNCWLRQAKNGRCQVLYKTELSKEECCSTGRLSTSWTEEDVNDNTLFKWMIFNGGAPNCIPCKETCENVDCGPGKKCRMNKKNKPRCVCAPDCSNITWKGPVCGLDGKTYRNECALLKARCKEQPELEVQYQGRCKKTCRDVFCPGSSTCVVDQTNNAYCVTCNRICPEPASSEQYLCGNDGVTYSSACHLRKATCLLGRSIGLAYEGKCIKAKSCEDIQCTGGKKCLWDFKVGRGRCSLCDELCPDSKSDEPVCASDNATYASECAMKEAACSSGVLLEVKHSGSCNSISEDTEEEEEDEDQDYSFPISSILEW

Compound | composite z-score (Albumin (Bos taurus)) | composite Z-score [1] | composite z-score [2] | composite z-score [3] | composite z-score [4] | composite z-score [5] | composite z-score [6] | composite z-score (Sam68 (KHDRBS1)) | composite z-score [7] | composite z-score [8] | composite z-score [9] | composite z-score [10] | composite z-score [11] | composite z-score [12] | composite z-score [13] | composite z-score [14] | z-score [15] | composite z-score (Lefty1) | composite z-score [16] | z-score [17]
C=CC[C@]12N=C(c3ccc(OCCCO)cc3)O[C@H]1c1ccccc1N(C)C2=O | 0.0095 | 2.56 (inactive) | 0.336 | 0.0424 | 0.308 | 2.73 | 1.14 | 1.21 | 0.76 | 0.989 | 2.7 | 1.2 | 1.37 | 0.325 | 1.46 | 0.837 | -0.829 | 0.501 | 0.675 | -7.68 (inactive)
C[C@]1(C(=O)NCCN2CCOCC2)c2ccccc2C(=O)N(Cc2ccc(OC(F)(F)F)cc2)[C@H]1c1ccc(CO)cc1 | 0.723 | 0.456 (inactive) | -0.154 | -0.0966 | 0.627 | 2.43 | 0.345 | 0.217 | -1.15 | 0.392 | 2.24 | 0.634 | -0.108 | 0.915 | 0.536 | -0.38 | 1.68 | -0.355 | 0.55 | -0.0852 (inactive)
CC1CC/C=C\[C@H]2OC34C=CCN(c5ccc6ccccc6c5)C(=O)[C@H]3N(C(CO)C(C)C)C(=O)[C@@H]4C2C(=O)O1 (stereo not given in full) | 0.912 | 0.142 (inactive) | -0.125 | -0.125 | 0.786 | 1.07 | 0.407 | 0.0645 | -0.315 | 0.0601 | 1.22 | 0.29 | 1.33 | -1.01 | 0.136 | -0.282 | 0.254 | 0.0964 | 1.08 | -0.776 (inactive)
C=C(CCCC)C(=O)CC[C@@H](OC(=O)c1cccnc1)c1ccccc1OCCO | -0.326 | 0.589 (inactive) | 0.1 | -0.0804 | 0.406 | -0.256 | 0.377 | 0.44 | 0.515 | -1.51 | -0.349 | -0.107 | -0.0523 | 0.48 | 0.865 | 1.34 | 1.24 | 1.56 | 0.058 | -0.511 (inactive)
CC(C)CNC(=O)[C@@]1(c2ccc([N+](=O)[O-])cc2)CC(=O)N(C2CCCCC2)[C@@H]1c1ccc(CO)cc1I | 0.441 | 0.0911 (inactive) | -0.0598 | -0.0761 | 0.469 | 1.86 | 0.15 | 0.754 | -0.662 | 0.282 | -0.423 | 0.676 | 0.295 | -0.106 | -0.0906 | 0.669 | 1.86 | -0.411 | 1.15 | -0.712 (inactive)
C=CC[C@@]12N=C(c3ccc(OCCCO)cc3)O[C@@H]1c1ccccc1N(CCS(=O)(=O)c1ccccc1)C2=O | 0.873 | -0.32 (inactive) | 0.0692 | -0.16 | 0.724 | 1.78 | 0.551 | 1.31 | 0.992 | 1.17 | 0.954 | 1.22 | 0.87 | 0.944 | 1.3 | 1.55 | 0.699 | 0.51 | 0.961 | -12.1 (active)
O=C(O)[C@H]1C[C@H]2C(=O)N3CCC[C@H]3C(=O)N2[C@H]1c1cccc(OCCO)c1 | -0.698 | 0.223 (inactive) | -0.124 | -0.115 | 0.525 | 1.21 | -0.332 | 0.833 | 0.996 | 0.942 | 2.79 | 0.658 | -0.525 | 0.0871 | 1.32 | 0.871 | 1.95 | 0.232 | 0.227 | -1.97 (inactive)
CCOc1cc(C(O)C2C=CC3C(=O)N(C4CCCCC4)C(=O)C3N2Nc2ccc(OC)cc2)ccc1O (stereo not given) | 0.786 | 0.764 (inactive) | 0.208 | 0.0791 | 0.441 | 2.61 | 0.717 | 1.28 | -0.0164 | 1.12 | 0.675 | 1.19 | 0.903 | 0.705 | 0.846 | -0.0785 | 0.786 | 0.225 | 0.686 | -0.0537 (inactive)
COc1ccc([Si](C)(C)[C@H]2[C@H](CCn3cc([C@H](O)c4ccccc4)nn3)O[C@@]3(C(=O)N(Cc4ccc(N5CCC5=O)cc4)c4ccccc43)[C@@H]2C)cc1 | 0.0383 | -0.128 (inactive) | -0.0647 | -0.167 | 0.0133 | 0.418 | 0.142 | 0.654 | 0.786 | 0.672 | 0.814 | 0.578 | -0.441 | -0.116 | 1.25 | 1.47 | 0.527 | 1.18 | 0.264 | 0.465 (inactive)
O=C1O[C@@H](c2ccccc2)[C@@H](c2ccccc2)N2[C@@H](c3ccccc3OCCO)[C@]3(C(=O)Nc4ccc(C#CCCO)cc43)[C@@H](C(=O)N3CCN(c4ncccn4)CC3)[C@H]12 | 0.717 | 1.37 (inactive) | 0.0208 | -0.0811 | 0.298 | 2.09 | 0.176 | 1.19 | 0.0179 | 1.12 | 1.72 | 1.19 | 0.747 | 0.946 | 0.389 | -0.0344 | 0.679 | 0.081 | 0.65 | 0.27 (inactive)
